The full list was thinned out, with hits kept by preference.
Tg IFNy HTS: T. gondii growth inhibition with IFN-gamma, primary screen, cell-based. Toxoplasma gondii growth in IFN-gamma-treated host cells; hits give low values. hit rate 3.8% among 69,000. activity change, negative = inhibition, % (no concentration beside the values); in the data active means activity change below about -70%, passing the limit was not always enough;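 further: host cells are HeLa cells infected with Toxoplasma gondii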
Numbers without * were called inactive; i = inactive; ! = not active in a repeat.

SMILES	Tg IFNy HTS
CNc1cc(-c2ccccc2OCCn2ccnc2)c2cc[nH]c2n1	4
Cc1nc(-c2ccc(F)cc2)sc1CCNS(=O)(=O)c1ccccc1F	79
CC(C)(C)OC(=O)Nc1cc(-c2cn[nH]c2C2CCCN(C(=O)OC(C)(C)C)C2)ccn1 (configuration not stated)	-102*
CCN1C(=O)[C@@H]2CN(CC(C)C)C[C@@H]2C12CCN(C(=O)c1ccncn1)CC2	-1
Cn1cc(CNCC2CCN(c3ncc(C(=O)NO)cn3)CC2)c2ccccc21	-79*
C[C@@H]1CN([C@@H](C)CO)S(=O)(=O)c2ccc(-c3ccncc3)cc2O[C@H]1CN(C)S(C)(=O)=O	72
CCc1ncnc2c1CCN(C(=O)NCc1cccc(F)c1)CC2	21
O=C(Cn1ncc2c(N3CCN(c4ccccn4)CC3)ncnc21)Nc1cccc(Br)c1	-99*
CC(=O)Nc1ccc(Cl)c(C(=O)N(C)Cc2ncc(C)[nH]2)c1	-19
CN1CCN(C(=O)NCc2cccnc2)Cc2cccnc21	-4
O=C(NCC1COc2ccccc2O1)Nc1csc2ccccc12 (configuration not stated)	-90*
O=C(O)c1ccc(-c2ccc(O)c(F)c2)cc1	42
CN(Cc1cnc(-c2ccccn2)nc1)Cc1cccc2ncccc12	0
Oc1cc(CCC2CCCCN2)cc(-c2ccncc2)c1 (configuration not stated)	3
CCC#CCn1c(=O)n(C(CC)CC)c2ncc(C(=O)O)cc21	-4
CNc1ccccc1C(=O)NC(C)(C)C	88
CO[C@H]1CO[C@@]2(CCCN(C(=O)c3ccncn3)C2)C1	0
COC(=O)c1sccc1S(=O)(=O)Nc1ccc(C)cc1	11
Cc1ccc(-c2nc(CN3C(=O)C(O)(c4ccccc4)c4ccccc43)c(C)o2)cc1 (configuration not stated)	-65
O=C(C[C@@H]1CC[C@@H]2[C@H](COC[C@H](O)CN2C(=O)Nc2cc(Cl)cc(Cl)c2)O1)N1CCOCC1	10
COc1cccc(CNC(=O)c2cc3c(s2)CCN3C(=O)c2ccc(F)cc2)c1	-87*
COc1ccc(CNC(=O)Cn2ncc3c(N4CCC(C)CC4)ncnc32)cc1	-85*
CCC(=O)O[C@@]1(C(=O)CCl)[C@@H](C)C[C@H]2[C@@H]3C[C@H](F)C4=CC(=O)C=C[C@]4(C)[C@]3(F)[C@H](O)C[C@@]21C	3
Cc1ccc(C)c(NC(=O)Cn2ncc3c(N4CCCCCC4)ncnc32)c1	63
CC(C)c1cc(-c2n[nH]c(=O)n2-c2ccc3c(ccn3C)c2)c(O)cc1O	-79*
SMILES	Tg IFNy HTS
COc1cccc(CC(=O)N2C[C@@H]3CN(CC4CC4)CCO[C@@H]3C2)c1	3
Cc1nn(C)cc1CN(Cc1cccnc1)Cc1cccs1	-28
CSc1ncc(C(=O)N2CCC(c3ncc(Cl)cc3S(C)(=O)=O)CC2)cn1	27
FC(F)(F)c1cc(NC(=S)Sc2ccc(Cl)cc2)cc(C(F)(F)F)c1	-22
COc1ccccc1CNC(=O)c1ccc(-c2nc(CN3CCN(c4ccccc4)CC3)c(C)o2)cc1	-109*
COc1ccc(NC(=O)c2nc(Nc3ccccc3)c3ccccc3n2)cc1	118
CCOCC12CCCOC1CCN(Cc1cccs1)C2 (configuration not stated)	-32
C=CCN1CCN(S(=O)(=O)c2cn(C)cn2)Cc2ccc(C)nc21	7
Cn1c(=O)n(C)c2cc(NC(=O)CSc3ncc(C#N)c(N)n3)ccc21	50
Cc1cc(F)cc(-c2c(-c3ccccc3)ncn2CCCC(=O)N(C)C)c1	-17
Cc1nc(-c2ccc(F)cc2)sc1CCNC(=O)c1cccc(C(F)(F)F)c1	-74*
CCN(CC)CCCNC(=O)c1csc(Nc2ccc(C)cc2)n1	375
CCN1[C@H](C(=O)NC2Cc3ccccc3C2)[C@@H](CO)[C@@H]2Cn3c(ccc(C4=CCCC4)c3=O)[C@@H]21	-30
Cn1ncc2c3ccccc3n(CC(=O)N3CCN(c4ncccn4)CC3)c2c1=O	130
C[C@@H]1CN([C@@H](C)CO)C(=O)c2ccccc2-c2ccccc2CO[C@@H]1CN(C)S(=O)(=O)c1ccc([N+](=O)[O-])cc1	34
O=C(c1ccc(-c2cccs2)s1)c1ccc(F)cc1F	151
CCOc1ccc(-c2nc(CSc3nc4c(=O)[nH]c(C)nc4n3C)c(C)o2)cc1	-10
COc1cccc(CNC2=NCCNC23CCN(S(=O)(=O)c2ccc(Cl)s2)CC3)c1	-17
COc1cccc(C(=O)Nc2ccc(-c3nc(Cn4cc(C)cn4)c(C)o3)cc2)c1	-93*
COCCCNC(=O)Cn1ncc2c(N3CCC(C)CC3)ncnc21	61
CCOc1ccc(-c2nc(CN(c3ccccc3OCC)S(=O)(=O)c3cccs3)c(C)o2)cc1	8
O=C(C[C@H]1CC[C@@H]2[C@H](COC[C@H](O)CN2S(=O)(=O)c2cccc(Cl)c2)O1)N1CCOCC1	4
CCc1cccc(NC(=O)Cn2ncc3c(N4CCN(c5ccccn5)CC4)ncnc32)c1	-62
C=C1C(C)(C)[C@H]2CC[C@]1(C(=O)NCc1cc(COC)n[nH]1)C2	-2
Cc1cc(NC(=O)CSc2nnc3n(Cc4ccccc4)c4ccccc4n23)no1	-2
SMILES	Tg IFNy HTS
Cc1cccc(CN2CCC3(COCc4cnc(NCc5ccco5)nc43)C2)c1 (configuration not stated)	-18
CCSc1ncc(CN(C)Cc2n[nH]c3c2CCCC3)cn1	-54
CC1(C)CC(NC(=O)CN2C(=O)COc3c(Cl)cccc32)c2ccccc2O1 (configuration not stated)	-1
CCN1CCC2(c3ccccc3)CCN(C(=O)C3CC3)CC12 (configuration not stated)	32
Cc1nn(C)c2oc(=O)cc(-c3ccccc3)c12	3
CCc1nc(OCC(=O)Nc2cc(C)cc(C)c2)c2ccccc2n1	-6
Cc1oc(-c2ccc(NC(=O)c3ccc(F)cc3F)cc2)nc1Cn1cccn1	-35
CC(C)(C)n1nc(-c2cccc3ccccc23)c2c(N)ncnc21	-76*!
O=C1OC(CN2CCOCC2)CN1/N=C/c1ccc([N+](=O)[O-])o1 (configuration not stated)	-11
O=c1cc(CCCN2CCOCC2)nc(NCc2ccc(Cl)cc2)[nH]1	-5
O=C(NCc1ccccc1)c1nc2c(s1)CCN(C(=O)c1ccncc1)CC2	-74*
CC(C)(C)NCC(O)COc1ccccc1C(=O)CCc1ccccc1 (configuration not stated)	-30
Cc1ncc(C(=O)N2CCC(c3cc4nc(C(C)C)cc(C(F)(F)F)n4n3)CC2)c(C)n1	-3
Cc1cccc(CN2CCOCC3(CCN(c4ccccn4)C3)C2)n1 (configuration not stated)	-43
CC1CCN(c2ncnc3c2cnn3CC(=O)NCc2ccc(Br)cc2)CC1	-94*
C=CCN1CCN(c2ncc(C)c(N(C)C)n2)CC1	-5
Cc1nc(NC(=O)c2cnccn2)ccc1Br	455
O=C(c1nc(-c2cccc(F)c2)n2c1CCCCC2)N1CCN(c2ncccn2)CC1	6
O=C(O/N=C1/CCCc2occc21)c1ccccc1	10
CCCc1cc(=O)[nH]c(SCC(=O)N2CCN(c3ccccc3OC)CC2)n1	27
COc1nccnc1N1CCC2(CC1)C(=O)N(C)c1ccccc12	-7
CC1Cc2ccccc2N1C(=O)C(=O)N1CCN(C)C2(CCN(C)CC2)C1 (configuration not stated)	10
